NOMO-1 viab: STK33 inhibitor candidate reducing NOMO-1 cell viability. NOMO-1 AML viability, CellTiter-Glo luminescence, 72 h. inhibition, % (test concentration not listed). 7.5% of 37,000 active. AID 2330; in the data active = inhibition above about 80%
ROS inducer: inducers of reactive oxygen species in cancer cells; U2OS ROS induction, H2DCF-DA fluorescence; ROS induction (% of piperlongumine), % at 10 µM; 2% of 46,000 active; AID 624156; in the data active = ROS induction above about 79%, passing the limit was not always enough
PD-1 reverse act: reversal of PD-1 mediated T-cell inhibition; 29,000 tested, under 10 active; primary human CD4 T cells, PD-L1 beads, CellTiter-Glo 96 h; AID 2316; activation, % (no concentration beside the values); call rule not given here
Large screens that a line does not name were inactive. The full list was thinned out, with hits kept by preference.

O=C1O[C@@H](c2ccccc2)[C@@H](c2ccccc2)N2[C@@H](c3ccccc3OCCO)[C@]3(C(=O)Nc4ccccc43)[C@@H](C(=O)N3CCN(c4ncccn4)CC3)[C@H]12	ROS inducer 122 (no result: NOMO-1 viab, PD-1 reverse act)
CCOC(=O)C(Cc1ccc(O)cc1)NC(C)=O (centres undefined)	none (no result: PD-1 reverse act)
COc1ccc(NC(=O)CSc2nc(C)cc(C)n2)cc1	none
O=C(C1CCCO1)N1N=C(c2c(-c3ccccc3)c3cc(Cl)ccc3[nH]c2=O)CC1c1ccco1 (centres undefined)	NOMO-1 viab 92.8, ROS inducer 177.9
C[C@@H]1CN([C@@H](C)CO)C(=O)Cc2cc(NC(=O)Nc3ccc4c(c3)OCO4)ccc2O[C@@H]1CN(C)Cc1ccc(Oc2ccccc2)cc1	NOMO-1 viab 107
CSc1nc(N)nc(SCC(=O)Nc2ccccc2)c1C#N	none (no result: NOMO-1 viab, PD-1 reverse act)
Cc1ccc(S(=O)(=O)Nc2ccc3c(c2)CC(=O)N([C@H](C)CO)C[C@@H](C)[C@@H](CN(C)Cc2ccc(Oc4ccccc4)cc2)O3)cc1	NOMO-1 viab 115
C[C@@H]1CN([C@H](C)CO)C(=O)Cc2cc(NC(=O)Nc3cccc4ccccc34)ccc2O[C@@H]1CN(C)Cc1ccccc1	NOMO-1 viab 87.6
C[C@@H]1CN([C@@H](C)CO)C(=O)c2cccc(NC(=O)c3nc4ccccc4s3)c2O[C@@H]1CN(C)CC1CCCCC1	NOMO-1 viab 117
CC(C)NC(=O)Nc1ccc2c(c1)C(=O)N([C@@H](C)CO)C[C@H](C)[C@H](CN(C)Cc1ccc(C(=O)Nc3ccccc3N)cc1)O2	none (no result: NOMO-1 viab, PD-1 reverse act)
Cc1noc(C)c1NC(=O)Nc1cccc2c1O[C@H](CN(C)Cc1ccccc1)[C@@H](C)CN([C@H](C)CO)C2=O	none
COC(=O)C1CN(C(=O)/C=C/c2ccccc2)c2ccccc2O1 (centres undefined)	none (no result: NOMO-1 viab, PD-1 reverse act)
O=C(NCc1ccc2c(c1)CCO2)c1ccc2nsnc2c1	none (no result: NOMO-1 viab, PD-1 reverse act)
C[C@@H]1CN([C@H](C)CO)C(=O)c2cc(NC(=O)CCC(F)(F)F)ccc2O[C@H]1CN(C)Cc1ccc(Cl)c(Cl)c1	none (no result: PD-1 reverse act)
O=C(COc1ccc(Cl)cc1Cl)Nc1ccc(O)c(-c2nc3ccccc3s2)c1	NOMO-1 viab 103
C[C@H]1CN([C@@H](C)CO)C(=O)c2cccc(NC(=O)Nc3ccc4c(c3)OCO4)c2O[C@@H]1CN(C)Cc1ccc(-c2ccccc2)cc1	none
c1ccc(CN2CCN(c3ncnc4sc5c(c34)CCCCC5)CC2)cc1	none (no result: NOMO-1 viab, PD-1 reverse act)
CN1CCN(C(=O)CSc2c(-c3ccccc3)c3cc(Cl)ccc3[nH]c2=O)CC1	none (no result: NOMO-1 viab, PD-1 reverse act)
C=CCNC(=S)C(=O)Nc1ccccc1	none (no result: NOMO-1 viab, PD-1 reverse act)
Cc1cccc(COc2ccc3c(C)cc(=O)oc3c2)c1	none (no result: NOMO-1 viab, PD-1 reverse act)
Cc1ccc(Cl)cc1N1CCN(C(=O)CN2C(=O)COc3ccc(C(C)(C)C)cc32)CC1	none (no result: NOMO-1 viab, PD-1 reverse act)
COc1ccc(NC(=O)Nc2cccc3c2O[C@H](CN(C)Cc2ccc4c(c2)OCO4)[C@H](C)CN([C@@H](C)CO)C3=O)cc1	none
COC(=O)c1cc(NC(=O)CSc2nc(C)cc(C)n2)cc(C(=O)OC)c1	NOMO-1 viab 113.8
CCOC(=O)c1sc2sc(C(=O)OCC)c(-c3ccc(Cl)cc3)c2c1N	ROS inducer 93.5
C[C@H]1CN([C@@H](C)CO)C(=O)Cc2cc(NC(=O)CCN3CCOCC3)ccc2O[C@H]1CN(C)Cc1ccc(C(=O)Nc2ccccc2N)cc1	NOMO-1 viab 131.7
COc1ccc(C(=O)CSc2nc(-c3cccc(C)c3)ns2)cc1	none (no result: NOMO-1 viab, PD-1 reverse act)
CC(=O)O[C@@H]1[C@@H](O)[C@H](C)O[C@@H](O[C@H]2[C@@H]3C=CO[C@@H](O[C@@H]4O[C@H](CO)[C@@H](O)[C@H](O)[C@H]4O)[C@@H]3[C@@]3(CO)O[C@@H]23)[C@@H]1OC(=O)/C=C/c1ccc(O)cc1	none
C[C@@H]1CN([C@H](C)CO)C(=O)c2cccc(NC(=O)c3ccc(-c4nccs4)cc3)c2O[C@H]1CN(C)CC1CCCCC1	NOMO-1 viab 87 (no result: PD-1 reverse act)
CC(C)=CCOc1cc(C)cc2oc(=O)cc(-c3ccccc3)c12	ROS inducer 84.1 (no result: NOMO-1 viab, PD-1 reverse act)
C[C@@H]1CN([C@@H](C)CO)C(=O)c2cccc(NC(=O)Nc3ccc4c(c3)OCO4)c2O[C@H]1CN(C)CC1CCCCC1	NOMO-1 viab 83.5 (no result: PD-1 reverse act)
Cc1ccc2oc(C(=O)Nc3sc4c(c3C(=O)NCc3ccco3)CCC4)c(C)c2c1	NOMO-1 viab 120 (no result: ROS inducer, PD-1 reverse act)
CNC(=O)Cn1ncc2c(C)n(Cc3ccccc3)c(C)c2c1=O	none (no result: NOMO-1 viab, PD-1 reverse act)
CC(C(=O)OCC(=O)c1ccccc1)N1C(=O)C2C3C=CC(C3)C2C1=O (centres undefined)	none (no result: NOMO-1 viab, PD-1 reverse act)
C[C@H]1CN([C@@H](C)CO)C(=O)Cc2cc(NS(=O)(=O)c3ccc(F)cc3)ccc2O[C@H]1CN(C)Cc1ccc(Cl)c(Cl)c1	NOMO-1 viab inconclusive
Brc1ccc2ncnc(-c3ccccc3)c2c1	none (no result: NOMO-1 viab, PD-1 reverse act)
C[C@@H]1CN([C@H](C)CO)C(=O)Cc2cc(NS(=O)(=O)c3ccc(F)cc3)ccc2O[C@H]1CN(C)Cc1ccc(Cl)c(Cl)c1	NOMO-1 viab 101.6 (no result: PD-1 reverse act)
CCn1c(=O)cc(SCC(=O)NCCc2ccc(C)cc2)c2ccccc21	none (no result: NOMO-1 viab, PD-1 reverse act)
O=C(NCc1cccc(Cl)c1)c1cnc2ccccn2c1=O	none (no result: NOMO-1 viab, PD-1 reverse act)
O=C(COc1ccc2ccccc2c1)Nc1ccc(Cc2ccccn2)cc1	none (no result: NOMO-1 viab, PD-1 reverse act)
C[C@@H]1CN([C@@H](C)CO)C(=O)Cc2cc(NC(=O)Cc3ccccc3)ccc2O[C@@H]1CN(C)Cc1ccccc1	none
COc1cc2oc(-c3ccc(O)cc3)cc(=O)c2c(O)c1OC	none
C=C(C)CC(Nc1ccccc1F)c1ccco1 (centres undefined)	none (no result: NOMO-1 viab, PD-1 reverse act)
CCc1nc(-c2ccc(OC)cc2)cc2cc(OC)c(OC)cc12	ROS inducer 109

Screening results deposited in PubChem BioAssay by Broad Institute.
